Measurements: PubChem BioAssay (NCATS)
Results filed as inconclusive are left out. Where a call stands in place of a potency, no number is given. The source made the active and inactive calls. The call rests on the fitted dose curve; in most records, active means well fitted curve in the direction sought with a large enough effect; inconclusive means small, poorly fitted or top-dose-only effect, or another doubt; inactive means no such curve, though single readings can be large; an effect the other way counts as inactive or inconclusive.

Assays:
[1] = molecular target: Voltage-gated inwardly rectifying potassium channel KCNH2 (Homo sapiens) (UniProt Q12809); test: qHTS Assay for Small Molecule Inhibitors of the Human hERG Channel Activity (AID 588834);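 further: lower thallium flux fluorescence means stronger hERG block; nearly all actives have a fitted effect of over 50% in size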; further: potency means the concentration at half of the fitted maximal effect
In short: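 hERG-BacMam U2OS, 2000 cells/well; 0.7X FluxOR loading 1 hr RT dark; cpd ~10 min 37 °C; stim buffer; FDSS fluorescence 2 min @ 1 s; AC50 Hill fit.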

[2] = S16 Schwann cell PMP22 intronic element firefly luciferase assay (AID 624032); further: series mostly up to about 58 µM; nearly all actives have a fitted effect of over 30% in size
In short: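 Rat S16 Schwann cells stably carrying firefly luciferase driven by a PMP22 intronic element, in 10% FBS, treated 24 h at 37 C. ONE-Glo luminescence normalized to PTC124 control and DMSO (0%); curves classed by r2, magnitude and activity.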

[3] = molecular target: Luciferin 4-monooxygenase (Photinus pyralis) (UniProt P08659); test: Biochemical firefly luciferase enzyme assay for NPC (AID 624030);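 further: purified P. pyralis luciferase at 10 nM with luciferin and ATP substrate; series mostly up to about 59 µM; nearly all actives have a fitted effect of over 70% in size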
In short: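 Purified P. pyralis luciferase at 10 nM in 50 mM Tris Acetate (final), luminescence read within 5 minutes of enzyme addition to compounds. Activity normalised to PTC124 versus DMSO; concentration-response curves classed by r2, magnitude and activity.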

[4] = S16 Schwann cell viability assay (CellTiter-Glo assay) (AID 624031);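 further: native untransfected S16 rat Schwann cells; cellular ATP luminescence as a viability measure; series mostly up to about 58 µM; nearly all actives have a fitted effect of over 70% in size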
In short: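 Following overnight culture in 10% FBS DMEM, parental S16 rat Schwann cells are dosed for 24 h at 37 °C. Viability is read as CellTiter-Glo luminescence and expressed as % activity relative to DMSO (0%) and no-cell wells.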

Sequence of Luciferin 4-monooxygenase (Photinus pyralis) (P08659 whole entry, looked up): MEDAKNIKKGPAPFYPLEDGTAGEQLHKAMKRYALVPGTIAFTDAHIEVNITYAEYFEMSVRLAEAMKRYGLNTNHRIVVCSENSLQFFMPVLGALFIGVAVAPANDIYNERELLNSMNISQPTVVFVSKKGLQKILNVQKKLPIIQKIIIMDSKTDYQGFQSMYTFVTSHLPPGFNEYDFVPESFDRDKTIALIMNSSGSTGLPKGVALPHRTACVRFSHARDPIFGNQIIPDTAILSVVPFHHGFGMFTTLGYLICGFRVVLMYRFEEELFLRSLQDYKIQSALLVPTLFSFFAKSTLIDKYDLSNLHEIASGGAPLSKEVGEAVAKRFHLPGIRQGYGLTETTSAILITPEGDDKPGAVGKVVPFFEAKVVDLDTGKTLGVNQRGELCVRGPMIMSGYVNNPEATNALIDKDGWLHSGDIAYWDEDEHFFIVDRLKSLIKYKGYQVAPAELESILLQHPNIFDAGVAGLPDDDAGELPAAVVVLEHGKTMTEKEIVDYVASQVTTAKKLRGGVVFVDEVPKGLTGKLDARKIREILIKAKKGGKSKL
Sequence of Voltage-gated inwardly rectifying potassium channel KCNH2 (Homo sapiens) (Q12809 whole entry, looked up): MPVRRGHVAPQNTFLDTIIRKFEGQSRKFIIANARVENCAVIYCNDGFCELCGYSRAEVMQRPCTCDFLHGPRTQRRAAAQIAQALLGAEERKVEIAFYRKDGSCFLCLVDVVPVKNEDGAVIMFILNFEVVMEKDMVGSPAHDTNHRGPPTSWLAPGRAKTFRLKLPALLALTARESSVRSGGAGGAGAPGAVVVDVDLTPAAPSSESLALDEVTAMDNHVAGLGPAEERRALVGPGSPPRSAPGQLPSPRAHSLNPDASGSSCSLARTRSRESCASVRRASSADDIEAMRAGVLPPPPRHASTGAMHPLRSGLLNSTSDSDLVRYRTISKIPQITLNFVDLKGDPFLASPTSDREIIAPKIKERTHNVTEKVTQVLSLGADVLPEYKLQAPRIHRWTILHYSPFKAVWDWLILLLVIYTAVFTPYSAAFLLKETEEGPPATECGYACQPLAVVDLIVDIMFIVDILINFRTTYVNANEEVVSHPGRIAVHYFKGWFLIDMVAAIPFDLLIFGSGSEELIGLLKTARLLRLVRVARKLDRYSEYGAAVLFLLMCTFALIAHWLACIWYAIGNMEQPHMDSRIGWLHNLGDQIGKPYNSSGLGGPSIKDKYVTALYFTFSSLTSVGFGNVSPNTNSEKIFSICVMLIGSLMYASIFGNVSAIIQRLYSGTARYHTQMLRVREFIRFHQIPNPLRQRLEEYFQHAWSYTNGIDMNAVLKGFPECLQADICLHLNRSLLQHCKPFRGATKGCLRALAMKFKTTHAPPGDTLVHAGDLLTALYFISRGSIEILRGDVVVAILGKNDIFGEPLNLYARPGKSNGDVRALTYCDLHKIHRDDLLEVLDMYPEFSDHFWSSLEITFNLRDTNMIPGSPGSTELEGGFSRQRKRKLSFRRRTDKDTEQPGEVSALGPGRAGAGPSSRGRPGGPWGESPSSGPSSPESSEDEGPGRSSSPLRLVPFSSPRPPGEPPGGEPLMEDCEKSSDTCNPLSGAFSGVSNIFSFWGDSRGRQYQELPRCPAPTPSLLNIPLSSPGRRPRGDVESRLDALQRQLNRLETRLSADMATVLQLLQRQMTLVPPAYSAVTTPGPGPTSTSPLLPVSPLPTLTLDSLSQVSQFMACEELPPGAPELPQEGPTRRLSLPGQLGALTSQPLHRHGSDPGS

SMILES	Potency [1]	Potency [2]	Potency [3]	Potency [4]
CCN(CC)CCOC[C@H]1O[C@@H](O)[C@H](OCCN(CC)CC)[C@@H](O)[C@@H]1O	inactive			
CCN1\C(=C/C=C/C=C/c2sc3ccccc3[n+]2CC)Sc2ccccc21	11.2 µM (active)			
O=C(OC[C@H]1O[C@@H](OC(=O)c2cc(O)c(O)c(OC(=O)c3cc(O)c(O)c(O)c3)c2)[C@H](OC(=O)c2cc(O)c(O)c(OC(=O)c3cc(O)c(O)c(O)c3)c2)[C@@H](OC(=O)c2cc(O)c(O)c(OC(=O)c3cc(O)c(O)c(O)c3)c2)[C@@H]1OC(=O)c1cc(O)c(O)c(OC(=O)c2cc(O)c(O)c(O)c2)c1)c1cc(O)c(O)c(OC(=O)c2cc(O)c(O)c(O)c2)c1	25.1 µM (active)			
CO/N=C(\C(=O)N[C@@H]1C(=O)N2C(C(=O)O)=C(CSC(=O)c3ccco3)CS[C@H]12)c1csc(N)n1	inactive			
C[C@@H]1NC(=O)[C@@H](N)CNC(=O)[C@H](C2CCNC(N)=N2)NC(=O)/C(=C/NC(N)=O)NC(=O)[C@H](CNC(=O)C[C@@H](N)CCCN)NC1=O (stereo partly specified)	inactive			
C=C1CC[C@H](O)CC1=C/C=C1\CCC[C@]2(C)[C@@H]([C@H](C)CC[C@@H](O)C(C)(C)O)CC[C@@H]12	inactive			
COc1ccc([C@@H]2CC(=O)c3c(O)cc(O[C@@H]4O[C@H](CO[C@@H]5O[C@@H](C)[C@H](O)[C@@H](O)[C@H]5O)[C@@H](O)[C@H](O)[C@H]4O)cc3O2)cc1O	inactive			
CC(C)CN(C[C@@H](OP(=O)(O)O)[C@H](Cc1ccccc1)NC(=O)O[C@H]1CCOC1)S(=O)(=O)c1ccc(N)cc1	inactive			
CC1CCCC(C)N1NC(=O)c1ccc(Cl)c(S(N)(=O)=O)c1 (stereo unspecified)	inactive			
CC(C)[C@@H](C)/C=C/[C@@H](C)[C@H]1CC[C@H]2/C(=C/C=C3\C[C@@H](O)CC[C@@H]3C)CCC[C@]12C	inactive			
C[C@H](O)CN(C)C		inactive		
CC(C)Cc1ccc([C@@H](C)C(=O)NS(C)(=O)=O)cc1	inactive	inactive	inactive	inactive
CO/N=C(\C(=O)N[C@@H]1C(=O)N2C(C(=O)[O-])=C(C[n+]3cccc4c3CCC4)CS[C@H]12)c1csc(N)n1	inactive	inactive	inactive	inactive
O=C(O)CCC/C=C\C[C@@H]1[C@@H](/C=C/[C@@H](O)COc2cccc(Cl)c2)[C@H](O)C[C@@H]1O	inactive	inactive	inactive	inactive
CN1c2c(nc(N)[nH]c2=O)NCC1CNc1ccc(C(=O)NC(CCC(=O)O)C(=O)O)cc1 (stereo unspecified)	inactive	inactive	inactive	inactive
Cc1ccc(C(C)(C)c2ccc(C)cc2)cc1	inactive	inactive	inactive	inactive

SMILES	Potency [1]	Potency [2]	Potency [3]	Potency [4]
CCCCC[C@H](O)/C=C/[C@@H]1[C@H]2C/C(=C/CCCC(=O)O)O[C@H]2C[C@H]1O	inactive	inactive	inactive	inactive
CCOC(=O)c1c[nH]c2cc(OCC(C)C)c(OCC(C)C)cc2c1=O	inactive	inactive	inactive	inactive
O=C(O)[C@H]1CN(C/C=C/P(=O)(O)O)CCN1	inactive	inactive	inactive	inactive
COC(=O)CCC[N+](C)(C)C	inactive	inactive	inactive	inactive
CN1C(=O)OC(C)(C)C1=O	inactive	inactive	inactive	inactive
O=C(O)c1ccc(OCCn2ccnc2)cc1	inactive	inactive	inactive	inactive
CNC(=O)[C@H](Cc1c[nH]c2ccccc12)NC(=O)[C@@H](CC(=O)NO)CC(C)C	inactive	inactive	inactive	inactive
CC1CC(O)CC(C)(C)C1 (stereo unspecified)	inactive	inactive	inactive	inactive
O=C(O)COc1ccccc1/C=N/NC(=O)c1ccncc1	inactive	inactive	inactive	inactive
FC(F)OC(Cl)C(F)(F)F (stereo unspecified)	inactive	inactive	inactive	inactive
S=C=Nc1ccc(N=C=S)cc1	inactive	inactive	inactive	inactive
O=S(=O)(O)CCCS(=O)(=O)O	inactive	inactive	inactive	inactive
CC1(C)S[C@@H]2[C@H](NC(=O)C3(N)CCCCC3)C(=O)N2[C@H]1C(=O)O	inactive	inactive	inactive	inactive
CC(C)=CCC/C(C)=C/CC/C(C)=C/CC/C=C(\C)CC/C=C(\C)CCC=C(C)C	inactive	inactive	inactive	inactive
CCOC(=S)SSC(=S)OCC	inactive	inactive	inactive	inactive
